Reference: PubChem BioAssay AID1490 (National Center for Advancing Translational Sciences (NCATS), 2009)
“And” between values parts separate entries of the source, which are not always exact repeats. Equal values may be shown once. The campaign covered roughly 310,000 compounds. About 11,000 (3.5%) were called active. Inconclusive results (about 4%) are left out. Calls come from the whole dose curve; as a rule, active = well fitted inhibition curve with a large enough effect; inconclusive = small, poorly fitted or top-dose-only effect, or another doubt; inactive = no such curve, though single readings can be large or run the other way. Many of the other results were omitted from the sample, so actives are more common in it than they were.
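Note: the enzyme is Sfp with the accession as filed and its product quenches rhodamine fluorescence.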
Potency is the fitted concentration of half-maximal effect.
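Throughout, for largest response in the series, negative = inhibition: 0% = enzyme reaction without inhibitor and -100% = no enzyme wells.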

What follows are compounds tested against 4'-phosphopantetheinyl transferase ffp (Bacillus subtilis) (UniProt Q9F4F7) (assay: qHTS Assay for Inhibitors of Bacillus subtilis Sfp phosphopantetheinyl transferase (PPTase)). Details: Biochemical Sfp PPTase activity.
Excerpt: Assay Submitter: Michael Burkart, University of California, San Diego
Screening Center PI: Austin, C.P.
Screening Center: NIH Chemical Genomics Center [NCGC]
The covalent attachment of a phosphopantetheinyl (4'-PP) arm to a variety of synthases and other proteins is a key posttranslational protein modification. The 4'-PP is installed on the proteins post-translationally from coenzyme A (CoA) on a conserved serine residue by action of phosphopantetheinyl transferase (PPTase) enzymes. Phosphopantetheinylation is essential for synthase activity, and removal of the PPTase gene precludes natural product synthesis in microorganisms, or in the case of fatty acid biosynthesis, renders the organism unviable. PPTase enzymes belong to a distinct structural superfamily. Within bacteria, these enzymes are grouped into two classes based upon primary structure, the AcpS-Type and Sfp-Type PPTases.
Sfp-type PPTases, corresponding to an activator of surfactin production in Bacillus subtilis, are responsible for modifying type I polyketide and nonribosomal peptide synthases of prokaryotes. Sfp-type PPTases are responsible for the activation of a variety of pathogen-associated virulence factors. Among these compounds are toxins such as mycolactone from Mycobacterium ulcerans, siderophores such as vibriobactin from Vibrio cholerae or mycobactin from Mycobacterium tuberculosis, as well as the mycolic acids which form the waxy cell wall of Mycobacteria. The biosyntheses of these natural products are considered attractive targets for drug design.
In search of small molecule Sfp-PPTase inhibitors, a fluorescence quenching assay was developed for detection of Bacillus subtilis Sfp-PPTase enzymatic activity in a miniaturized high-throughput format. The consensus ybbr acceptor peptide […] was N-terminally labeled with Black Hole Quencher-2 (BHQ-2) and used in combination with rhodamine-labeled coenzyme A as a co-substrate.
Inhibition of Sfp-PPTase was detected by recording the fluorescence intensity change over a 30-minute reaction period at a 525 nm excitation and 598 nm emission. Reagents were supplied by Michael Burkart and Timothy Foley, University of California at San Diego.
This BioAssay deposition is for validation of the developed Sfp-PPtase assay.
Assay Buffer: 50 mM Hepes-Na pH 7.6, 10 mM MgCl2, 0.01% Nonidet P-40, and 0.01% BSA.
3 uL of Sfp-PPTase enzyme (final concentration 15 nM) and 1 uL of substrate mixture (final concentration for rhodamine-CoA and BHQ-2-YbbR 5 uM and 12.5 uM, respectively) dispensed in columns 1, 2, 5 - 48. Columns 1 and 2 used to generate neutral control (uninhibited reaction)
Three uL of reagents, consisting of buffer (in columns 3 and 4 as negative control) and Sfp-PPTase (in columns 1, 2, 5 - 48) were dispensed into 1,536-well Greiner black solid bottom plate. Compounds (23 nL) were transferred via Kalypsys pintool equipped with 1,536-pin array. The plate was incubated for 15 min at room temperature, followed by the addition of 1 uL substrate to start the reaction. The plate was then centrifuged at 1000 rpm for 15 seconds, and the fluorescence intensity recorded on a ViewLux High-throughput CCD imager (Perkin-Elmer) using standard BODIPY optics (525 nm excitation and 598 nm emission). The plate was then incubated for 30 minutes, and a second read on the ViewLux was performed. The fluorescence intensity difference over the 30-minute period was used to calculate the respective reaction rate for each well.
`CCOC(=O)C(O)(c1ccc(NC(=O)c2ccco2)c(OC)c1)C(F)(F)F` (centres undefined) was tested, and the largest response in the series, negative = inhibition was 3.62% (inactive). `O=C1N=c2ccccc2=C/C1=C\c1c(O)[nH]c(=S)[nH]c1=O` was tested, and the Potency was 25.1 µM (active). With `Fc1ccc(C(OCCN2CCN(C/C=C\c3ccccc3)CC2)c2ccc(F)cc2)cc1` the Potency was 89.1 µM (active). In the case of `CC[N+](C)(CC)CCC[n+]1c(-c2ccccc2)c2cc(N)ccc2c2ccc(N)cc21`, the Potency is reported as 28.2 µM (active) and 50.1 µM (active). `c1ccc(N2CC[C@@]3(CCCNC3)C2)nc1` was tested, and the largest response in the series, negative = inhibition was -23.5% (inactive). In the case of `c1csc(CN2CCCC3(CCNCC3)C2)n1`, the largest response in the series, negative = inhibition is reported as 3.74% (inactive). With `C=CCN1C(=O)C2(C(C(=O)OCC)=C(N)Oc3c2c(=O)oc2ccccc32)c2ccccc21` (centres undefined) the largest response in the series, negative = inhibition was -13.3% (inactive). `O=c1c2ccccc2nc(/C=C/c2ccc(F)cc2)n1-c1ccccc1O` was tested, and the largest response in the series, negative = inhibition was -2% (inactive). For `C[C@]12O[C@H](C[C@@]1(O)C(=O)O)n1c3ccccc3c3c4c(c5c6ccccc6n2c5c31)CNC4=O`, the largest response in the series, negative = inhibition was -2.27% (inactive). In the case of `N#Cc1cc(Br)c(O)c(Br)c1`, the largest response in the series, negative = inhibition is reported as 9.61% (inactive). For `COP(=O)(NS(=O)(=O)c1ccccc1)OC`, the largest response in the series, negative = inhibition was 17.4% (inactive). With `O=c1[nH]c(=O)n(-c2ccccc2)c(O)c1C=NC12CN3CN(CN(C3)C1)C2` the largest response in the series, negative = inhibition was -28% (inactive). `O=c1oc2ccccc2c(O)c1C(c1ccccc1O)c1c(O)c2ccccc2oc1=O` was tested, and the largest response in the series, negative = inhibition was 9.81% (inactive). With `CN(C)C1C(=O)C(C(N)=O)=C(O)[C@@]2(O)C(=O)C3=C(O)c4c(O)cccc4[C@@](C)(O)C3C[C@@H]12` (some centres undefined) the largest response in the series, negative = inhibition was -32.6% (inactive). For `Cc1ccnc(-n2c(C)cc(/C=C3\C(=O)NC(=S)N(C)C3=O)c2C)c1`, the Potency was 25.1 µM (active). For `CNC(=S)N/N=C1\C2CN3CCN(C2)CC1(c1ccccc1)C3`, the largest response in the series, negative = inhibition was -18% (inactive). For `COc1ccc(NC(=O)N2CCC3(CC2)OCCO3)c(OC)c1`, the largest response in the series, negative = inhibition was -7.26% (inactive). `O=C(N/N=C/c1c(O)n(C2CC2)c(=S)[nH]c1=O)c1ccccc1Cl` was tested, and the largest response in the series, negative = inhibition was 9.37% (inactive). For `O=C(Nc1cccc2ccccc12)N1CCC2(CC1)OCCO2`, the largest response in the series, negative = inhibition was 0.463% (inactive). In the case of `CC(C)Oc1cccc(C(=O)C2CCCN(C3CCOCC3)C2)c1` (centres undefined), the largest response in the series, negative = inhibition is reported as 17.1% (inactive). In the case of `O=C1NC(=O)N(c2ccccc2)C(=O)/C1=C/c1ccc([N+](=O)[O-])s1`, the Potency is reported as 35.5 µM (active). `Cc1ccc(C2CN(C)CC2C(=O)c2ccc(F)cc2)cc1` (centres undefined) was tested, and the largest response in the series, negative = inhibition was 15% (inactive). With `C=CCN(CC=C)C(=O)Nc1ccc(OCC)cc1` the largest response in the series, negative = inhibition was 0.3% (inactive). For `O=c1[nH]c(O)c(C=Nc2cc(F)cc(F)c2)c(=O)[nH]1`, the largest response in the series, negative = inhibition was -4.22% (inactive). With `N#Cc1c(Cl)c(Cl)c(Cl)c(C#N)c1Cl` the largest response in the series, negative = inhibition was -8.59% (inactive). In the case of `COc1cc2c(cc1OC)[C@@H]1C(=O)c3ccc(O)c(CC=C(C)C)c3OC1CO2` (some centres undefined), the largest response in the series, negative = inhibition is reported as 0.512% (inactive). With `COc1ccccc1-c1[se]c2ccccc2c1I` the largest response in the series, negative = inhibition was -3.36% (inactive). `CN1CCCC(=C(c2cccs2)c2cccs2)C1` was tested, and the largest response in the series, negative = inhibition was 3.76% (inactive). With `CC(=O)c1c(O)c(C)c(O)c(Cc2c(O)c3c(c(C(=O)/C=C\c4ccccc4)c2O)OC(C)(C)C=C3)c1O` the largest response in the series, negative = inhibition was -29.6% (inactive). `Cc1cccc(-n2c(C)nc3cc(C(=O)N4CCC5(CC4)OCCO5)ccc32)c1` was tested, and the largest response in the series, negative = inhibition was 8.78% (inactive). `CC(Cc1cccs1)NCc1ccc(Cl)cc1` (centres undefined) was tested, and the largest response in the series, negative = inhibition was 26% (inactive). `O=C1CCc2cccc3c2N1CC3` was tested, and the largest response in the series, negative = inhibition was -2.12% (inactive). In the case of `CC(C)(c1ccc(OC[C@@H]2CO2)cc1)c1ccc(OC[C@H]2CO2)cc1`, the largest response in the series, negative = inhibition is reported as -26.3% (inactive). `O=c1c2ccccc2nc(/C=C/c2ccco2)n1-c1ccccc1O` was tested, and the Potency was 10 µM (active). In the case of `CNC(=O)Nc1ccc(C(O)(C(=O)OC)C(F)(F)F)cc1` (centres undefined), the largest response in the series, negative = inhibition is reported as 6.69% (inactive). In the case of `CC[C@]1(O)C(=O)OCc2c1cc1n(c2=O)Cc2cc3ccccc3nc2-1`, the largest response in the series, negative = inhibition is reported as 6.01% (inactive). For `CCCN(C/C=C/I)C1CCc2ccc(O)cc2C1` (centres undefined), the largest response in the series, negative = inhibition was -26.2% (inactive). With `C[C@H]1C/C=C/[C@@H]2[C@@H]3O[C@]3(C)[C@@H](C)[C@H]3[C@H](Cc4ccccc4)NC(=O)[C@]32OC(=O)O/C=C/[C@](C)(O)C1=O` the largest response in the series, negative = inhibition was -0.438% (inactive). For `C[C@]12CC[C@H](O)C[C@@H]1CC[C@H]1[C@H]2CC[C@]2(C)C(=O)CC[C@@H]12`, the largest response in the series, negative = inhibition was -1.51% (inactive) and 34.7% (inactive) and 1.49% (inactive). In the case of `CO[C@@H]1C[C@@H](C[C@H]2CC[C@H](C)[C@@H]([C@@H](C)C(=O)O)O2)O[C@]2(O[C@](C)([C@H]3CC[C@@](C)(C4OC([C@H]5O[C@@](O)(CO)[C@H](C)C[C@@H]5C)C[C@@H]4C)O3)C[C@H]2C)[C@@H]1C` (some centres undefined), the largest response in the series, negative = inhibition is reported as 23.4% (inactive). With `CCN(CC)c1nc(C)cc(OP(=S)(OC)OC)n1` the largest response in the series, negative = inhibition was 6.37% (inactive). For `COc1cc(Cn2c(N)c(C(=O)NCc3ccco3)c3nc4ccccc4nc32)cc(OC)c1OC`, the Potency was 56.2 µM (active). `CN1CCN(C(=O)O[C@@H]2c3nccnc3C(=O)N2c2ccc(Cl)cn2)CC1` was tested, and the largest response in the series, negative = inhibition was -8.07% (inactive). For `O=C1NC(=O)N(c2ccc(F)cc2)C(=O)/C1=C/c1ccc2c(c1)CCCN2Cc1ccccc1`, the Potency was 44.7 µM (active).
